Shown are actives, neighbours in structure and some others; about 12% of the full set was active somewhere.
G9a inh – inhibitors of human histone lysine methyltransferase G9a | G9a H3K9 monomethylation, AlphaScreen, 2 h | Potency, µM (doses to about 102 µM), most hits filed as inhibitors | 350,000 tested, 8.8% active | AID 504332; note: nearly all actives have a fitted effect of over 75% in size
Target sequence (Q96KQ7 913-1193 limits assumed): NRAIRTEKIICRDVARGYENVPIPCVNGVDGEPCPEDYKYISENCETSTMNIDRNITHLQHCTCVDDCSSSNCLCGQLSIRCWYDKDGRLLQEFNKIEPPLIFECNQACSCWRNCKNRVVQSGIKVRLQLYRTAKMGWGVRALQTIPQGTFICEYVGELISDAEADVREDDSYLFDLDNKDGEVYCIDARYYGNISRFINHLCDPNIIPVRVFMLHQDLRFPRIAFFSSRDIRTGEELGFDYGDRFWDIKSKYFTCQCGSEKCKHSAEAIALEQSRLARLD
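Using a bead-based AlphaScreen, monomethylated H3K9 product from 2 h room-temperature reactions (G9a 20 nM, peptide 500 nM, SAM 20 uM) was detected with 0.5 ug/mL rabbit anti-H3K9me1 antibody.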
HP1b chromo inh – HP1-beta chromodomain-methylated histone interaction inhibition. AlphaScreen HP1-beta / biotin-H3K9me3 peptide binding. Potency, µM (highest dose often 114 µM), actives largely listed as inhibitors. 390,000 tested, 0.56% active. AID 540317; note: nearly all actives have a fitted effect of over 70% in size
Target sequence (P83916 whole entry, looked up): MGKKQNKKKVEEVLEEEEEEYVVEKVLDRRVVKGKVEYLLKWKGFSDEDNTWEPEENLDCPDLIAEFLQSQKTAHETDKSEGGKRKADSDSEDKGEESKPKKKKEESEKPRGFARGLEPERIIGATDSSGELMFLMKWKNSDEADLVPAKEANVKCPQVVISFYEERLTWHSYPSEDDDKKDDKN
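AlphaScreen: HP1-beta (50 nM) preformed 30 min with biotin-H3(1-18)K9me3 peptide (50 nM) in PBS pH 7.4, 0.01% Tween-20. Compound added for 30 min at RT, then streptavidin donor/nickel chelate acceptor beads (10 ug/mL) for 30 min.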
TDP1 block – inhibitors of human tyrosyl-DNA phosphodiesterase TDP1; Q9NUW8; recombinant TDP1, AlphaScreen DNA substrate cleavage; Potency, µM (series often up to 130 µM), usual class: inhibitors; 350,000 tested, 0.28% active; AID 485290; note: nearly all actives have a fitted effect of over 40% in size
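Compounds were preincubated with Tdp1 (1 nM final) for 15 min at room temperature before substrate (15 nM final) started a 5 min reaction; beads (10 ug/ml final) were then added for 10 min before AlphaScreen detection.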
JMJD2A Tudor – inhibitors of human JMJD2A Tudor domain; AlphaScreen JMJD2A-Tudor / H3K4me3 peptide binding; Potency, µM (top dose mostly 114 µM), actives largely listed as inhibitors; 390,000 tested, 4.4% active; AID 504339; note: nearly all actives have a fitted effect of over 50% in size
Sfp inh – inhibitors of Bacillus subtilis Sfp phosphopantetheinyl transferase; Biochemical Sfp PPTase activity, qHTS; Q9F4F7; Potency, µM, most hits filed as inhibitors; 310,000 tested, 3.5% active;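 note: the enzyme is Sfp with the accession as filed and its product quenches rhodamine fluorescence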
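Sfp 15 nM + cpd, 15 min RT; start w/ rhodamine-CoA 5 uM, BHQ-2-YbbR 12.5 uM (final); 50 mM Hepes pH 7.6, 10 mM MgCl2, 0.01% NP-40, 0.01% BSA; read 525/598 nm at 0 and 30 min.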
BAZ2B block – inhibitors of human BAZ2B bromodomain; Q9UIF8; AlphaScreen BAZ2B-H3K14Ac peptide displacement; Potency, µM (highest dose often 114 µM), hits mostly inhibitors; 360,000 tested, 4.4% active; note: nearly all actives have a fitted effect of over 60% in size
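Protein-peptide AlphaScreen: BAZ2B 50 nM, b-H3K14Ac 50 nM, 1x PBS pH 7.4 + 0.01% Tween-20. Preincubation 30 min RT; cpd 30 min RT (top 110 uM); beads 20 min RT, light-protected.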
Hits are given with their value; n = inactive; u = inconclusive; x = no result shown; ! = repeats disagree; [ ] = another dose, or the depositor's remark. Calls come from the whole dose curve; as a rule, active = well fitted curve in the direction sought with a large enough effect; inconclusive = small, poorly fitted or top-dose-only effect, or another doubt; inactive = no such curve, though single readings can be large; an effect the other way counts as inactive or inconclusive.

SMILES	G9a inh	HP1b chromo inh	TDP1 block	JMJD2A Tudor	Sfp inh	BAZ2B block
CCCN1CNc2c(c(=O)[nH]c(=S)n2-c2ccc(Cl)cc2)C1	n	n	n	n	n	n
COc1ccccc1NC(=O)CCCN1C(=O)C2CC=CCC2C1=O (configuration not stated)	n	n	n	n	n	n
COc1ccc(C(=O)C[n+]2cc(Br)cc3ccccc32)cc1[N+](=O)[O-]	35µM	n	x	79µM	n	n
COc1ccccc1N=C1NC(=O)/C(=C/c2ccc(N(C)C)cc2)S1	x	n	n	u	n	44.7µM
CN1CCC(=NNc2ncnc3sc4c(c23)CCCC4)CC1	n	n	n	u	10µM	u
Cc1ccc(-n2c(C)cc(=O)cc2C)c(C)c1	n	n	n	n	n	n
Cc1ccc(C2=N/C(=C\c3cccc(F)c3)C(=O)O2)cc1	x	n	x	n	n	n
O=C(N/N=C/c1ccccc1Cl)c1nc2ccc([N+](=O)[O-])cc2c(=O)[nH]1	u	n	n	25µM	n	n
CCN(CC(=O)Nc1ccc2c(c1)OCCO2)C(=O)C(C)Oc1ccc(F)cc1 (configuration not stated)	x	n	x	n	x	x
CCOc1ccc(S(=O)(=O)Nc2ccc(O)c(Sc3ncn[nH]3)c2)cc1	22µM	n	n	n	n	n
COCCn1c(C)cc(O)c(C(c2ccc(F)cc2)N2CCC(C)CC2)c1=O (configuration not stated)	u	n	n	n	x	n
CCC(C)C(=O)OC1CCC=C2C=CC(C)C(CCC3CC(O)CC(=O)O3)[C@@H]21 (some centres not stated)	n[12.7 µM]	x	n	x	n	x
O=C(NNS(=O)(=O)c1ccccc1)C1CCN(S(=O)(=O)c2ccccc2)CC1	22µM	n	n	n	n	n
O=C1CC(c2ccco2)CC(O)=C1C=Nc1ccc(Br)cc1 (configuration not stated)	14.1µM	n	n	n	56.2µM	n
COc1cc(N(C)C)cc(CN(C)CCc2ccc([N+](=O)[O-])cc2)c1O	x	x	2.24µM	x	u	x
CC(NCC(O)COc1ccccc1)C1COc2ccccc2O1 (configuration not stated)	n	n	x	n	n	n
Cc1cc(N2CCN(c3ccc(C(F)(F)F)cc3[N+](=O)[O-])CC2)c2ccccc2n1	x	n	n	45µM	71µM	25µM
Cc1cc2cc(C(c3nnnn3Cc3ccco3)N3CCCCC3)c(=O)[nH]c2cc1C (configuration not stated)	50µM	n	n	n	40µM	n
CN1CCCN(C(c2ccccc2)c2ccc(Cl)cc2)CC1 (configuration not stated)	u	n	n	79µM	n	u
Cc1ccc(-c2[nH]ncc2/C=N/n2c(COc3ccccc3)nc3ccccc3c2=O)cc1	n	n	n	n	n	n
CC(C)NC(=O)c1ccc(N(Cc2ccc(Cl)cc2)S(C)(=O)=O)cc1	x	n	n	n	n	n
CN(Cc1ccccc1)C(=S)NC(=O)c1cccs1	39.8µM	n	n	n	n	u
Cc1cccc(NC(=O)c2cc(CN3CCOCC3)on2)c1C	n	n	n	n	x	n
CNC(=O)c1ccc(NC(=O)c2cc(S(=O)(=O)N(C)C)ccc2N2CCCC2)cc1	u	n	n	n	x	n
CCSc1cnc(-c2ccccc2)n1CC	50.1µM	n	n	n	n	u
SMILES	G9a inh	HP1b chromo inh	TDP1 block	JMJD2A Tudor	Sfp inh	BAZ2B block
CCOC(=O)c1cc2occc2n1CC(=O)Nc1ccc(OC)cc1OC	39.8µM	n	n	u	n	u
Cc1ccc(C)c(COC(=O)CCN=C2NS(=O)(=O)c3ccccc32)c1	u	n	n	n	x	n
CCS(=O)(=O)c1ccc2oc(Nc3cc(C)cc(C)c3)nc2c1	n	n	n	n	n	n
COC(=O)c1c(-c2cccs2)csc1NC(=O)COc1c(C)ccc(C)c1C	1.4µM	u	n	79µM	x	u
N#C/C(=C\c1cccs1)C(=O)Nc1nccs1	n[12.7 µM]	n	n	20µM	n	50µM
Cc1nn(-c2ccccc2)c(N)c1N=O	n	n	x	n	n	n
CN(CCOc1ccc(F)cc1)Cc1ccccc1	10µM	u	x	0.79µM	n	50µM
O=C(CSc1nnc2ccc(-c3ccncc3)nn12)Nc1ccc(F)cc1	6.31µM	n	n	n	x	n
COc1ccc(N2CCN(C(c3cc(OC)ccc3OC)c3nnnn3CC3CCCO3)CC2)cc1 (configuration not stated)	14.1µM	n	n	79.4µM	n	50.1µM
O=C(OCc1ccccc1)/C(=C(\O)c1ccccc1Br)c1ccc(-c2ccccc2)cn1	n[2.33 µM]	n	n	n	x	56µM
COc1ccc(CN(C)CCCn2cnc(C(=O)Nc3ccc(C)c(C)c3)n2)cc1OC	x	n	x	n	x	x
Cc1cc(=O)[nH]c(SCC(=O)c2ccc(C(C)C)cc2)n1	u	n	n	n	n	n
Cc1cccc(-c2nc(Nc3cccc(O)c3)c3ccccc3n2)c1	n	n	x	n	n	n
O=C(CC1C(=O)NCCN1Cc1ccc(F)cc1)NC1CCCCCCC1 (configuration not stated)	50.1µM	n	n	n	n	n
CNS(=O)(=O)c1ccc(Cl)nc1	n	n	n	n	n	n
S=c1[nH]ccn1-c1ccccc1Cl	15.8µM	n	u	22.4µM	n	n
O=C(O)/C=C/C(=O)Nc1ccc(Cc2ccc(NC(=O)/C=C/C(=O)O)cc2)cc1	44.7µM	n	x	n	n	n
CN1C(=O)S/C(=C/c2cccn2-c2cccc(C(=O)O)c2)C1=O	n	n	x	n	n	u
COc1cccc(-n2c(C)cc(/C=C3\C(=N)N4N=C(CC(=O)N5CCOCC5)SC4=NC3=O)c2C)c1	n	n	x	n	n	50µM
Cc1cccc(NC(=O)c2ccc(C(=O)c3ccccc3)cc2)n1	7.94µM	n	x	n	x	n
Cc1ccc(NC(=O)C2C3C=CC4(O3)C2C(=O)N(CCCN2CCCC2)C4C(=O)NC2CCCCC2)cc1Cl (configuration not stated)	u	n	n	n	n	n
CCCc1ccc(C#N)c(SC2CC(=O)N(c3ccc(OC)cc3)C2=O)n1 (configuration not stated)	u	n	n	n	n	n
Cc1cc2c(s1)c1cnn(Cc3ccc(Cl)cc3)c(=O)c1n2C	x	x	35µM	45µM	x	x
CC[C@@]1(c2cccc(C)c2)C(=O)N(C(=O)OC)N1C(=O)OC	45µM	n	x	n	n	u
CN1CCc2cc(O)c(O)cc2C(c2ccccc2)C1 (configuration not stated)	11µM	n	n	n	x	n
Cc1ccc(NC(=O)C2CCN(c3ncnc4c3nc3n4CCCCC3)CC2)nc1	n	n	n	n	n	n
